# Screens as filed in PubChem BioAssay.
# ADAM17 inh: ADAM17 inhibition, QFRET primary screen; inhibition, % at 6.95 µM; 370,000 tested, 0.83% active; recombinant ADAM17, EDANS/DABCYL FRET peptide cleavage; P78536;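 active means inhibition above the mean of compounds lying between control limits plus 3 SD, set per campaign, cut at about 8.5% in these data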;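 further: 0% = DMSO-only wells as the low control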
# Pemphigus Ab inh: blocks pemphigus antibody binding to human desmoglein-3; P32926; DSG3-coupled beads, scFv-anti-DSG3-GFP binding, flow cytometry; active compounds read low; binding (percent of control), % at 10 µM; 310,000 tested, 0.48% active; AID 588358;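 active means binding more than 3 SD below its plate's average and above zero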;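 further: hits lower antibody fragment binding to DSG3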
# rCAG binder: binds r(CAG) RNA repeats. r(CAG) RNA repeat, TO-PRO-1 dye displacement fluorescence. inhibition, % at 3 µM. 370,000 tested, 1.3% active;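 active means inhibition above the plate cutoff, the mean of all test compounds on that plate plus 3 SD, cut at about 35% in these data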;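 further: 0% = DMSO alone and 100% = 100 µM mitoxantrone as full dye displacement; higher means more dye released from RNA so lower well fluorescence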
# ADAM10 inh: inhibitors of human ADAM10 | 370,000 tested, 0.62% active | recombinant ADAM10, EDANS/DABCYL FRET peptide cleavage, 3 h | O14672 | inhibition, % at 7 µM;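 active means inhibition above a per-campaign cutoff equal to the mean of compounds falling between control-based bounds plus 3 SD, cut at about 20% in these data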;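 further: 0% = DMSO wells while the 100% control is not disclosed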
# MPTP block: inhibitors of mitochondrial permeability transition pore. isolated mouse mitochondria, Ca2+ swelling absorbance, 30 min. inhibition, % at 10 µM. 360,000 tested, 1.4% active;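 active means inhibition of 50% or more, scaled per plate between neutral and stimulator controls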;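 further: 0% = DMSO wells given calcium and 100% = 1 mM EGTA wells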
# proKLK7 act: activators of human kallikrein-7 zymogen; activation, % at 7 µM; AID 652039; purified proKLK7, EDANS-DABCYL substrate fluorescence; 100% is mature enzyme control, 0% vehicle; 370,000 tested, 0.9% active; P49862;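 active means activation above the mean of all tested compounds plus 3 SD, computed per campaign excluding outliers beyond control limits, cut at about 13% in these data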
# Rh123 counter: membrane potential counter-screen of mitochondrial pore inhibitors. shares compounds with MPTP block. isolated mitochondria, Rhodamine 123 fluorescence. 5,000 tested, 78% active. inhibition, % at 10 µM; in the data active means inhibition above about 22%;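 further: 0% = DMSO vehicle and 100% = positive control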
# An asterisk follows results filed as active; i = inactive; nt = not tested or not shown; ! = not active in a repeat. Sampled rows, rich in hits. Any-hit rate of the full collection: about 4.7%.
SMILES,ADAM17 inh,Pemphigus Ab inh,rCAG binder,ADAM10 inh,MPTP block,proKLK7 act,others
O=c1[nH]sc2cc(F)ccc12,-4.9,4.9*,0.5,-5.0,2.8,0.2,
COc1ccc(OC(=O)N(C)C[C@@H]2OCc3ccccc3-c3c(n(C)c4ccccc34)C(=O)N([C@H](C)CO)C[C@@H]2C)cc1,3.9,103.1,8.0,-10.5,-0.4,0.6,
O=C(NCCN1CCC2(CC1)C(=O)NCN2c1ccccc1)c1cccc2c1-c1ccccc1C2=O,-3.3,nt,5.0,-9.3,nt,0.8,
COc1ccc(N2C(=O)/C(=C/c3ccc(C)o3)C(=O)NC2=S)c(OC)c1,0.2,112.0,43.9*,7.1,0.9,-0.6,
C=CCN1C[C@H](C)N(C(c2ccc(C(=O)N(CC)CC)cc2)c2cccc(OC)c2)CC1C (some centres not stated),1.3,nt,-1.1,-4.1,nt,0.7,
O=C(c1ccccc1)C(Cc1ccccc1)N1CCOCC1 (configuration not stated),-2.7,nt,-0.7,-13.5,-0.6,-0.1,
Nc1cccc2c1Cc1cc([N+](=O)[O-])ccc1-2,-2.0,90.4,3.1,-5.4,1.3,0.4,
Cc1ccc2c(c1Cl)NC(C(=O)O)C1CC(Sc3ccccc3[N+](=O)[O-])C(Cl)C21 (configuration not stated),nt,40.5*,nt,nt,9.9,nt,
N#Cc1ccc2nc(-c3ccc(CN4CCC(n5nnc6ccccc65)CC4)cc3)c(-c3ccccc3)nc2c1,-13.0,nt,9.1,-49.3,nt,-1.7,
O=c1[nH]c(=O)n(CCC2=CCCCC2)c(O)c1C=NC1CCN(Cc2ccccc2)CC1,8.9*,119.5,2.4,-6.0,47.7,0.0,
CCOc1ccc(N2C(=O)/C(=C/c3ccco3)C(=O)NC2=S)cc1,nt,13.9*,nt,nt,7.5,nt,
COC(=O)C[C@]1(C(=O)OC)CN(C#N)N(c2ccc(Cl)cc2)C12c1ccccc1-c1ccccc12,6.8,69.1,9.9,30.6*,-1.2,0.0,
O=S(=O)(c1ccccc1)N1Cc2ccccc2-n2nncc2C1,-2.2,97.6,-0.5,-9.8,0.0,0.0,
Cc1ccc(OP2(=O)Nc3cc(C)c(C)cc3S2)cc1 (configuration not stated),1.7,106.6,7.6,-0.3,-2.9,-0.8,
O=C1Nc2cc(C(=O)N3CCC4(CC3)OCCO4)ccc2S/C1=C\c1ccccc1,2.8,90.7,0.8,0.9,0.3,0.1,
COc1ccc(C2=NCC(=O)N(CC(=O)NCc3ccco3)c3sc4c(c32)CCCC4)cc1,2.5,76.1*,2.1,7.1,0.4,0.2,
O=C(Nc1ccc(Cl)cc1)N1CC2CC(C1)c1cccc(=O)n1C2 (configuration not stated),-6.5,nt,1.5,1.1,59.6*,0.8,Rh123 counter=103.0*
CCC(c1nnnn1C1CCCC1)N1CCC2(CC1)C(=O)NCN2c1ccccc1 (configuration not stated),-1.9,nt,2.8,-7.8,0.5,-0.3,
OC(c1ccc(F)cc1)C(c1ccccc1)N1CCOCC1 (configuration not stated),-2.3,23.4*,-5.0,2.9,0.6,-0.1,
COCCCn1c(N)c(C(=O)NCc2ccco2)c2nc3ccccc3nc21,-391.9,92.5,7.7,i,nt,33.5*,
COc1cc(C(=O)Nc2ccc(Br)cc2C(=O)c2ccccc2)cc(OC)c1OC,0.5,108.5,1.3,1.9,-2.6,25.6*,
O=c1[nH]c2ccccc2n1C1CCN(C(c2nnnn2-c2ccc3c(c2)OCCO3)C2CC2)CC1 (configuration not stated),0.6,nt,1.3,-3.5,-1.4,0.0,
CCOC(=O)c1cc(C)sc1/N=C/C1C(=O)NC(=S)NC1=O,-11.1,69.2*,-7.4,-16.1,-1.9,0.1,
CSc1nc(N)c(N=Nc2ccc([As](=O)(O)O)cc2)c(=O)[nH]1,9.1*,110.8,-1.0,-8.2,-1.1,-0.2,
CCOC(=O)c1c(/N=C/C2C(=O)NC(=S)NC2=O)sc2c1CCC2,nt,99.5,nt,nt,1.5,nt,
SMILES,ADAM17 inh,Pemphigus Ab inh,rCAG binder,ADAM10 inh,MPTP block,proKLK7 act,others
CN1CN(c2ccccc2)C2(CCN(CCCSc3ccccc3NC(=O)/C=C/c3ccccc3)CC2)C1=O,14.0*,108.5,2.0,7.7,0.0,0.2,
CN(C)P(=O)(CCl)Nc1ccccc1 (configuration not stated),2.5,107.7,0.2,2.1,-1.4,-0.5,
O=C(CNC(=O)c1ccc(Br)cc1)Nc1ccc(Br)cc1C(=O)c1ccccc1,1.3,101.5,2.8,-1.4,23.5,0.6,
O/N=C1\CCC2CN(C3CCCCC3)CC2C1 (configuration not stated),-1.9,11.8*,-1.0,0.9,-1.0,0.5,
COC(=O)C1=C(c2ccc(F)cc2F)C[C@@H]2CC[C@H]1N2C(=O)NCc1ccc(F)cc1,-2.5,102.5,-2.4,75.8*,0.0,0.1,
NS(=O)(=O)c1ccc(N2CCNCC2)cc1,1.8,105.2,1.6,4.8,-0.9,0.0,
CCCCn1c(NC(=O)c2ccc(Br)o2)c(C(=O)OCC)c2nc3ccccc3nc21,i,80.8,28.5,i,3.9,18.6*,
COC(=O)C1=C(c2ccc(F)cc2OCc2ccccc2)C[C@@H]2CC[C@H]1N2C(=O)NCc1ccc2c(c1)OCO2,6.9,102.3,3.3,21.6*,4.2,0.9,
S=P(c1ccccc1)(c1ccccc1)c1c[n+](Cc2ccccc2)c2ccccn12,-2.0,nt,nt,1.6,nt,nt,
CC(C)CC(N(C)C)C1(c2ccc(Cl)cc2)CCC1 (configuration not stated),-4.8,79.1*!,-1.2,-17.0,-0.4,-0.5,
CCN(CC)C(=O)c1ccc2c(c1)C1C=CCC1C(C(=O)O)N2 (configuration not stated),-8.3,92.2,46.0*,-11.6,2.1,0.0,
COC(=O)C1=C(c2ccc(F)cc2OCc2ccccc2)C[C@@H]2CC[C@H]1N2C(=O)NCc1ccccc1,-0.2,94.0,-3.1,18.4,0.1,0.3,
COc1ccc(CCNCc2sccc2C)cc1,0.7,97.0,-0.8,3.1,-0.6,0.1,
Oc1ccc2c3c1O[C@H]1c4[nH]c5c(c4CC4(O)C(C2)N(CC2CC2)CCC314)CC1(O)[C@H]2Cc3ccc(O)c4c3[C@@]1(CCN2CC1CC1)C5O4 (some centres not stated),-6.3,nt,8.0,-3.6,nt,0.4,
C[N+]12CCC(CC1)C(C(O)(c1cccc(Cl)c1)c1cccc(Cl)c1)C2 (configuration not stated),2.3,82.2*,0.0,3.6,-4.4,0.8,
Cc1cccc(OCC(=O)N2CCN(Cc3ccc4c(c3)OCO4)CC2)c1,0.4,123.3,-5.0,-3.3,-3.0,-1.0,
